{"source": "the supplement of paper PMC9950053", "note": "Where a name gives a salt, the structure may show the parent alone.", "data": [{"tested_on": "Danio rerio larvae (5 dpf)", "assay": "excitability (activity period 17 minus period 16, 1-s interval sound) minus DMSO control (percentage points); higher = more acoustic excitability than DMSO larvae", "details": "10 µM; exposure time: 3 h pre-incubation + 3 h imaging", "method": "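Wild-type 5 dpf zebrafish larvae (n=48 per drug, 96-well plates, 28.5 °C) were exposed to Tocris FDA-approved library compounds at 10 µM (0.1% DMSO) for 3 h before and 3 h during imaging. Images were taken every 6 s during visual (moving coloured lines) and acoustic stimuli, and larvae were tracked with the DeepLabCut-based Z-LaP Tracker. Each behavioural measure is the treated-group mean minus the DMSO vehicle control mean (n=844), in percentage points. This mapping covers compounds with 4-character plate codes.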", "values": [{"compound": "CCCc1nc(C(C)(C)O)c(C(=O)O)n1Cc1ccc(-c2ccccc2-c2nnn[nH]2)cc1", "note": "[Olmesartan]", "excitability": 0.0977}, {"compound": "C=CC(=O)N1CCC[C@@H](n2nc(-c3ccc(Oc4ccccc4)cc3)c3c(N)ncnc32)C1", "note": "[Ibrutinib]", "excitability": -1.71}, {"compound": "CCC(C)(C)C(=O)O[C@H]1C[C@@H](C)C=C2C=C[C@H](C)[C@H](CC[C@@H]3C[C@@H](O)CC(=O)O3)[C@H]21", "note": "[Simvastatin]", "excitability": 10.2}, {"compound": "CCN(CC)CCNC(=O)c1c(C)[nH]c(/C=C2\\C(=O)Nc3ccc(F)cc32)c1C", "note": "[Sunitinib malate]", "excitability": 15.8}, {"compound": "OC(CNCC(O)C1CCc2cc(F)ccc2O1)C1CCc2cc(F)ccc2O1", "note": "(stereo not given) [Nebivolol hydrochloride]", "excitability": 12.7}, {"compound": "CC1CNc2c(cccc2S(=O)(=O)N[C@@H](CCCNC(=N)N)C(=O)N2CC[C@@H](C)C[C@@H]2C(=O)O)C1", "note": "(stereo not given in full) [Argatroban]", "excitability": 0.775}, {"compound": "C#C[C@]1(O)CC[C@H]2[C@@H]3CCC4=CC(=O)CC[C@@H]4[C@H]3CC[C@@]21CC", "note": "[Levonorgestrel]", "excitability": 3.64}, {"compound": "C/C(O)=C(\\C#N)C(=O)Nc1ccc(C(F)(F)F)cc1", "note": "[Teriflunomide]", "excitability": 9.34}, {"compound": "COc1cc2ncnc(Nc3ccc(F)c(Cl)c3)c2cc1OCCCN1CCOCC1", "note": "[Iressa]", "excitability": 19.5}, {"compound": "Cc1cn([C@H]2C=C[C@@H](CO)O2)c(=O)[nH]c1=O", "note": "[Stavudine]", "excitability": 1.32}, {"compound": "Cc1cccc(CN2CCN(C(c3ccccc3)c3ccc(Cl)cc3)CC2)c1", "note": "(stereo not given) [Meclizine dihydrochloride]", "excitability": 8.17}, {"compound": "CC(=O)Oc1ccccc1C(=O)O", "note": "[Aspirin]", "excitability": 10.3}, {"compound": "CC(C)(C#N)c1cc(Cn2cncn2)cc(C(C)(C)C#N)c1", "note": "[Anastrozole]", "excitability": 3.43}, {"compound": "Cc1nc(-c2ccc(OCC(C)C)c(C#N)c2)sc1C(=O)O", "note": "[Febuxostat]", "excitability": -0.805}, {"compound": "Cc1nc(Nc2ncc(C(=O)Nc3c(C)cccc3Cl)s2)cc(N2CCN(CCO)CC2)n1", "note": "[Dasatinib]", "excitability": 17.4}, {"compound": "Nc1ccn([C@@H]2O[C@H](CO)[C@@H](O)C2(F)F)c(=O)n1", "note": "[Gemcitabine hydrochloride]", "excitability": 1.87}, {"compound": "CN1CC(=O)N2[C@H](c3ccc4c(c3)OCO4)c3[nH]c4ccccc4c3C[C@@H]2C1=O", "note": "[Tadalafil]", "excitability": 5.81}, {"compound": "COc1cc(Nc2c(C#N)cnc3cc(OCCCN4CCN(C)CC4)c(OC)cc23)c(Cl)cc1Cl", "note": "[Bosutinib]", "excitability": 7.41}, {"compound": "Cc1ccc(NC(=O)c2ccc(CN3CCN(C)CC3)cc2)cc1Nc1nccc(-c2cccnc2)n1", "note": "[Imatinib mesylate]", "excitability": 13.3}, {"compound": "Cc1ccc(N(CC2=NCCN2)c2cccc(O)c2)cc1", "note": "[Phentolamine Mesylate]", "excitability": 15.6}, {"compound": "CN1CCC[C@@H]1Cc1c[nH]c2ccc(CCS(=O)(=O)c3ccccc3)cc12", "note": "[Eletriptan hydrobromide]", "excitability": 6.84}, {"compound": "CCC(=O)O[C@]1(C(=O)SCF)[C@H](C)C[C@H]2[C@@H]3C[C@H](F)C4=CC(=O)C=C[C@]4(C)[C@@]3(F)[C@@H](O)C[C@@]21C", "note": "[Fluticasone propionate]", "excitability": 3.16}, {"compound": "CC[C@H](C)C(=O)O[C@H]1C[C@@H](C)C=C2C=C[C@H](C)[C@H](CC[C@@H]3C[C@@H](O)CC(=O)O3)[C@H]21", "note": "[Lovastatin]", "excitability": 15}, {"compound": "CC(=O)S[C@@H]1CC2=CC(=O)CC[C@]2(C)[C@H]2CC[C@@]3(C)[C@@H](CC[C@@]34CCC(=O)O4)[C@H]12", "note": "[Spironolactone]", "excitability": 3.91}, {"compound": "Nc1ncn([C@H]2C[C@H](O)[C@@H](CO)O2)c(=O)n1", "note": "[Decitabine]", "excitability": 8.23}, {"compound": "CNC(=O)c1ccccc1Sc1ccc2c(/C=C/c3ccccn3)n[nH]c2c1", "note": "[Axitinib]", "excitability": 1.48}, {"compound": "NS(=O)(=O)Cc1noc2ccccc12", "note": "[Zonisamide]", "excitability": 4.75}, {"compound": "CN1CC[C@@H](NC(=O)Nc2ccc(C#N)cc2)C[C@@H]1c1nc2ccccc2[nH]1", "excitability": 6.95}, {"compound": "CC(C)CN(C[C@@H](O)[C@H](Cc1ccccc1)NC(=O)O[C@H]1CO[C@H]2OCC[C@H]21)S(=O)(=O)c1ccc(N)cc1", "note": "[Darunavir]", "excitability": -0.913}, {"compound": "Cc1nnc(C(C)C)n1C1C[C@H]2CC[C@@H](C1)N2CC[C@H](NC(=O)C1CCC(F)(F)CC1)c1ccccc1", "note": "(stereo in doubt) [Maraviroc]", "excitability": 6.13}, {"compound": "Nc1nc(F)nc2c1ncn2[C@@H]1O[C@H](CO)[C@@H](O)[C@@H]1O", "note": "[Fludarabine]", "excitability": 1.97}, {"compound": "Cc1c(-c2ccc(O)cc2)n(Cc2ccc(OCCN3CCCCCC3)cc2)c2ccc(O)cc12", "note": "[Bazedoxifene acetate]", "excitability": 15.4}, {"compound": "CN(C)CCc1c[nH]c2ccc(Cn3cncn3)cc12", "note": "[Rizatriptan benzoate]", "excitability": -0.877}, {"compound": "CCN(Cc1ccncc1)C(=O)C(CO)c1ccccc1", "note": "(stereo not given) [Tropicamide]", "excitability": -2.02}, {"compound": "Nc1nc(Cl)nc2c1ncn2[C@@H]1O[C@H](CO)[C@@H](O)[C@@H]1F", "note": "[Clofarabine]", "excitability": 4.52}, {"compound": "CS(=O)(=O)CCNCc1ccc(-c2ccc3ncnc(Nc4ccc(OCc5cccc(F)c5)c(Cl)c4)c3c2)o1", "note": "[Lapatinib]", "excitability": 15.5}, {"compound": "C[C@@H](O[C@H]1OCCN(Cc2n[nH]c(=O)[nH]2)[C@H]1c1ccc(F)cc1)c1cc(C(F)(F)F)cc(C(F)(F)F)c1", "note": "[Aprepitant]", "excitability": 8.09}, {"compound": "COC(=O)C1=C(C)NC(C)=C(C(=O)OC(C)C)C1c1cccc2nonc12", "note": "(stereo not given) [Isradipine]", "excitability": 15.3}, {"compound": "COc1cc2nc(N3CCN(C(=O)c4ccco4)CC3)nc(N)c2cc1OC", "note": "[Prazosin hydrochloride]", "excitability": 16.4}, {"compound": "O=C1CCc2cc(OCCCCc3nnnn3C3CCCCC3)ccc2N1", "note": "[Cilostazol]", "excitability": 9.2}]}]}
